# Measurements as given in PubChem BioAssay AID2284372 (EPA ToxCast).
# Results filed as inconclusive are left out. Active and inactive are the calls of the source. The calls were made as follows: active = hit-call score of the fitted dose curve at least 0.9, where 1 is the maximum; inconclusive = response in the unintended direction; inactive = score below 0.9.
# Molecular target: Glucocorticoid receptor (Homo sapiens) (UniProt P04150)
# Test: ATG_hGR_EcoTox2: Attagene TRANS-FACTORIAL EcoTox-2 HepG2 Assay for human Glucocorticoid Receptor (GR)
# Experimental: ATG_EcoTox2 is a cell-based, multiplexed assay created by modifying the existing Attagene TRANS-FACTORIAL system to include a panel of nuclear receptors from some or all the following species: human (Homo sapiens), african clawed frog (Xenopus laevis), rainbow trout (Oncorhynchus mykiss), japanese medaka (Oryzias latipes), and zebrafish (Danio rerio). The ECOTOX2-FACTORIAL format uses HepG2, a human liver cell line, with measurements taken at 24 hours after chemical dosing in a 24-well plate. ATG_hGR_EcoTox2 is one of 29 assay components calculated in the ATG_EcoTox2 assay. It is designed to make measurements of mRNA induction, a form of inducible reporter, as detected with fluorescence intensity signals by Reverse transcription polymerase chain reaction (RT-PCR) and Capillary electrophoresis technology.The assay endpoint ATG_hGR_EcoTox2 was analyzed in the positive analysis fitting direction relative to DMSO as the negative control and baseline of activity. Using a type of inducible reporter, measures of mRNA for gain-of-signal activity can be used to understand the reporter gene at the transcription factor-level as they relate to the gene for glucocorticoid receptor. Furthermore, this assay endpoint can be referred to as a primary readout, because this assay has produced multiple assay endpoints where this one serves a reporter gene function. To generalize the intended target to other relatable targets, this assay endpoint is annotated to the nuclear receptor intended target family, where the subfamily is steroidal.
# Human liver HepG2 cells are transiently transfected with multiple reporter transcription units (MRTUs) in 6-well plates using FuGene 6 reagent (Roche; 3 ml FuGene/1 mg DNA). The MRTU constructs are regulated by a cis-regulating element (promoter). Each RTU expresses a GAL4-UAS that regulates the transcription of a nearby target reporter gene sequence. A major difference between the CIS and TRANS system is that in CIS activities of endogenous TFs are measured, whereas the TRANS assay evaluates changes in activities of exogenous, chimeric NR-Gal4 proteins. […] At the end of 24 hour incubation, total RNA was isolated using TriZol reagent (Invitrogen). The isolated RNA is then reverse-transcribed using oligo(dT) primer and Mo-MLV reverse transcriptase (Invitrogen) with DNAse I (Ambion) treatment for 30 min. The one-tenth of the produced cDNA was amplified by PCR using Taq DNA polymerase (Invitrogen) and two reporter sequence-specific primers. […] The fragments were purified using Qiaquick PCR columns (Qiagen), analyzed on an ABI 3130xL genetic analyzer (Applied Biosystems) with peak positions identified by using a set of X-rhodamine (ROX)-labeled MapMarker1000 molecular weight standards (BioVentures). […]
# Chain of Glucocorticoid receptor (Homo sapiens) (P04150 whole entry, looked up): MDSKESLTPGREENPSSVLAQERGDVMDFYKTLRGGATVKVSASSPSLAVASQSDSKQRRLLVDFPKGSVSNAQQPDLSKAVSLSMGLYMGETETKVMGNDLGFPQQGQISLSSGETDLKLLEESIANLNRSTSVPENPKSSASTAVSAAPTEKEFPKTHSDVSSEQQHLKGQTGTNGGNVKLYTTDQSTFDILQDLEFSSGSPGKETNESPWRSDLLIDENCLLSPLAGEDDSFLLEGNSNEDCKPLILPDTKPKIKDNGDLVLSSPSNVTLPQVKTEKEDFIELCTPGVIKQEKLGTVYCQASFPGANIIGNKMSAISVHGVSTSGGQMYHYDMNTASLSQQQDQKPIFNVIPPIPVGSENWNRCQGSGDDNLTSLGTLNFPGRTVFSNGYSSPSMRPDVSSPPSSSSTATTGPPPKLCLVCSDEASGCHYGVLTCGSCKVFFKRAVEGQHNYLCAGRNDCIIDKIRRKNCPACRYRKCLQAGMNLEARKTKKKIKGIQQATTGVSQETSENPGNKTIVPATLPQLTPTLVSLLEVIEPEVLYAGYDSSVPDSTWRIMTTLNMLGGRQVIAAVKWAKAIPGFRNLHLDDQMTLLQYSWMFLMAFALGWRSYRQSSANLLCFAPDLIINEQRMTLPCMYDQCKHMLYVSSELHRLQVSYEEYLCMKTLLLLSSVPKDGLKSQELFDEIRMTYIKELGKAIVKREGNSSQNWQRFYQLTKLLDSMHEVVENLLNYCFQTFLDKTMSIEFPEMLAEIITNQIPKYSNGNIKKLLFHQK
SMILES,outcome,AC50
CCCCOCN(C(=O)CCl)c1c(CC)cccc1CC,inactive,–
O=P(Oc1ccccc1)(Oc1ccccc1)Oc1ccccc1,inactive,–
CC(C)(Oc1ccc(Cl)cc1)C(=O)O,inactive,–
CC(c1cc2ccccc2s1)N(O)C(N)=O (centres undefined),–,50 µM (active)
